# Sfp PPTase inh – qHTS Assay for Inhibitors of Bacillus subtilis Sfp phosphopantetheinyl transferase (PPTase) | 4'-phosphopantetheinyl transferase ffp (Bacillus subtilis), Q9F4F7 | Biochemical Sfp PPTase activity, qHTS | Potency, µM, hits mostly inhibitors | hit rate 3.5% among 310,000 | AID 1490, 2009;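 further: the enzyme is Sfp with the accession as filed and its product quenches rhodamine fluorescence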
#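 Reaction rates are the 30-min fluorescence difference (ex 525, em 598 nm) in wells containing 15 nM Sfp, 5 uM rhodamine-CoA and 12.5 uM BHQ-2-YbbR at pH 7.6 with 10 mM MgCl2.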
# PLK1 PBD block – qHTS for Inhibitors of PLK1-PDB (polo-like kinase 1 - polo-box domain): Primary Screen; Serine/threonine-protein kinase PLK1 (Homo sapiens), P53350; Plk1 PBD binding of FITC phosphopeptide, fluorescence polarization; Potency, µM, actives largely listed as inhibitors; hit rate 2.8% among 360,000; AID 720504, 2013; further: series mostly up to about 57 µM; nearly all actives have a fitted effect of over 65% in size
# HP1b binding inh – HTS for Inhibitors of HP1-beta Chromodomain Interactions with Methylated Histone Tails. Potency, µM (highest dose often 114 µM), hits mostly inhibitors. AID 540317, 2011. hit rate 0.56% among 390,000. AlphaScreen HP1-beta / biotin-H3K9me3 peptide binding. Chromobox protein homolog 1 (Homo sapiens), P83916; further: nearly all actives have a fitted effect of over 70% in size
# Target sequence (P83916 whole entry, looked up): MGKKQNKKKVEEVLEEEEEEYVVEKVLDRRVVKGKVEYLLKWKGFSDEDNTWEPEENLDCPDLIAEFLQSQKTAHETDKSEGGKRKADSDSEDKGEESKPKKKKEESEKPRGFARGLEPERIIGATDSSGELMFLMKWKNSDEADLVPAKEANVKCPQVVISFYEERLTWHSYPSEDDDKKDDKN
#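 Compound inhibition of the preformed complex between 50 nM HP1-beta and 50 nM biotinylated H3K9me3 peptide was read by AlphaScreen. Buffer was PBS pH 7.4 with 0.01% Tween-20. Incubations ran 30 min at room temperature, with 10 ug/mL donor/acceptor beads.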
# G9a block – qHTS Assay for Inhibitors of Histone Lysine Methyltransferase G9a. G9a H3K9 monomethylation, AlphaScreen, 2 h. Histone-lysine N-methyltransferase EHMT2 (Homo sapiens), Q96KQ7. hit rate 8.8% among 350,000. Potency, µM (series often up to 102 µM), actives largely listed as inhibitors; further: nearly all actives have a fitted effect of over 75% in size
# Target sequence (Q96KQ7 913-1193 limits assumed): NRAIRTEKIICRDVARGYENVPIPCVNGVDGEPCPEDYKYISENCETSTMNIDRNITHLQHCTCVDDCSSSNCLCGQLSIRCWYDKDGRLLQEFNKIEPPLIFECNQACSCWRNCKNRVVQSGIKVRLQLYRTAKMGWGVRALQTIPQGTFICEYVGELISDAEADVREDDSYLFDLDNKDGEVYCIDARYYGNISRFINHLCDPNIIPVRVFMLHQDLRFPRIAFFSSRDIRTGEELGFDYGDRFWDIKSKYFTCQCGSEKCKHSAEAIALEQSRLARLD
#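 Chemiluminescent proximity detection of H3K9 monomethylation, read after 10 min bead incubation in the dark. Reaction: 20 nM G9a, 500 nM biotin-H3K9 peptide, 20 uM SAM cofactor, 2 h, room temperature, following 15 min enzyme-compound preincubation.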
# JMJD2A Tudor – qHTS Assay for Inhibitors of JMJD2A-Tudor Domain | Lysine-specific demethylase 4A (Homo sapiens), O75164 | AlphaScreen JMJD2A-Tudor / H3K4me3 peptide binding | Potency, µM (doses to about 114 µM), most hits filed as inhibitors | hit rate 4.4% among 390,000 | AID 504339, 2011; further: nearly all actives have a fitted effect of over 50% in size
# BAZ2B inh – qHTS Assay for Inhibitors of BAZ2B; Potency, µM (top dose mostly 114 µM), usual class: inhibitors; hit rate 4.4% among 360,000; AlphaScreen BAZ2B-H3K14Ac peptide displacement; further: nearly all actives have a fitted effect of over 60% in size
#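 Multi-concentration screen (max 110 uM) measuring displacement of acetylated histone H3 peptide from BAZ2B by AlphaScreen, using 50 nM protein, 50 nM peptide and 10 ug/mL streptavidin donor plus Ni-chelate acceptor beads.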
# Hits are given with their value; n = inactive; u = inconclusive; x = no result given; [ ] = another dose, or the depositor's remark. An excerpt weighted towards active compounds, which were near 12% of everything screened. The call rests on the fitted dose curve; in most records, active means well fitted curve in the direction sought with a large enough effect; inconclusive means small, poorly fitted or top-dose-only effect, or another doubt; inactive means no such curve, though single readings can be large; an effect the other way counts as inactive or inconclusive.
SMILES,Sfp PPTase inh,PLK1 PBD block,HP1b binding inh,G9a block,JMJD2A Tudor,BAZ2B inh
CC(C)CNC(=O)C1(C)CCCN1C(=O)c1ccncc1 (stereo not given),x,n,x,x,x,x
COc1ccc(OC)c(C(c2c(O)nc(SC)[nH]c2=O)c2c(O)nc(SC)[nH]c2=O)c1,u,u,n,50.1µM,n,n
COCCn1c(-c2ccccc2)cnc1SCC(=O)Nc1cccc2ccccc12,n,n,u,31.6µM,50.1µM,44.7µM
COc1ccc(S(=O)(=O)c2cc3cc(OC)ccc3oc2=O)cc1,x,x,n,n,n,n
Cn1c(-c2ccc(F)cc2)cnc1SCC(=O)N1CCCc2ccccc21,n,u,u,45µM,n,32µM
O=C1CC(=O)N(Cc2ccco2)C(=O)N1,50.1µM,6.7µM,n,u,4.47µM,39.8µM
COC(=O)Cn1c(C2CC(=O)N(c3c(C)cccc3C)C2)nc2ccccc21 (stereo not given),x,x,n,14µM,n,n
O=C(O/N=C1\C(=O)N(c2ccccc2)c2ccccc21)C1CC1,n,n,n,n,n,n
Cc1nn(CC(=O)NCc2cccc(F)c2)c(=O)c2cccn12,n,n,u,x,56.2µM,n
COc1cc(NC(=O)c2ccco2)c(OC)cc1NC(=O)CSc1ncc(-c2ccc(F)cc2)[nH]1,u,n,n,n,n,n
CCOc1ccc(CCNC(=O)Cn2c(C)c3cnn(-c4ccccc4)c(=O)c3c2C)cc1,x,x,n,n,n,n
O=C(CCc1c[nH]c2ccccc12)N1CCN(c2ccc(O)cc2)CC1,u,26.7µM,u,35.5µM,n[11.4 µM],n
Nc1cc(-c2ccco2)no1,u,n,n,n,n,n
O=C(COC(=O)c1cc(-c2ccccc2Cl)nc2ccccc12)Nc1ncc(C(F)(F)F)cc1Cl,39.8µM,n,u,n,u,u
O=C(N/N=C/c1ccco1)c1cc(-c2ccc(Cl)s2)[nH]n1,n,n,n,n,n,n
Cc1ccc(NC(=O)CSCC(=O)N(CCC(C)C)c2c(N)n(Cc3ccccc3)c(=O)[nH]c2=O)cc1,x,n,n,56.2µM,n,n
COc1cnc(-c2ccccn2)nc1Oc1ccccc1Cl,n,n,n,n,n,50µM
CCN(CC)S(=O)(=O)c1ccc(C)c(NC(=S)N2CCN(Cc3ccc4c(c3)OCO4)CC2)c1,n,u,n,u,u,u
O=C(CCCc1nc(-c2ccc(Cl)cc2)no1)NC1CCCCC1,n,n,n,n,n,n
COC(=O)c1ccc2c(c1)NC(=O)CS2,n,21.2µM,n,39.8µM,n,n
CCc1nnc(NC(=O)CSc2nc3c([nH]c4ccccc43)c(=O)n2-c2ccc(OC)cc2)s1,x,x,n,n,n,n
CSc1ccc(CCNC(=O)CCc2c(C)nc3cc(-c4ccccc4)nn3c2C)cc1,x,x,n,n,u,n
COc1ccc(CCNC(=O)CS(=O)(=O)Cc2nc(-c3cccc(Cl)c3)oc2C)cc1OC,x,x,n,n,n,n
CC(=O)c1cccc(NC(=O)c2cc(=O)[nH]c3ccccc23)c1,n,19µM,n,45µM,n,n
NC(=O)c1ccc(-n2nnnc2Oc2ccccc2)cc1,n,24µM,n,n[12.7 µM],u,n
SMILES,Sfp PPTase inh,PLK1 PBD block,HP1b binding inh,G9a block,JMJD2A Tudor,BAZ2B inh
CC(C)c1ccccc1-n1c(-c2cccnc2)n[nH]c1=S,n,n,n,n[12.7 µM],10µM,n
Cc1ccc(C)c(COC(=O)CCN=C2NS(=O)(=O)c3ccccc32)c1,x,n,n,u,n,n
CCOC(=O)c1cc(-c2ccc(C)cc2)n(CC(=O)Nc2ccc(OC)cc2OC)c1C,x,x,n,n,n,n
COc1ccc(CCN(C)Cc2c(O)ccc3cc(Br)ccc23)cc1OC,n,u,n,25µM,n,n
CS(=O)(=O)N1CCC2(CCN(Cc3ccc(C#N)cc3)CC2)CC1,n,x,x,n[12.7 µM],x,x
COc1ccc2c(c1)c1c(c(=O)n(Cc3ccccc3)c(=O)n1Cc1ccc(C)cc1)n2C,x,x,n,n,n,n
COc1ccc(O)c(/C=N/NC(=S)Nc2cccc(S(=O)(=O)N(C)C)c2)c1,n,n,n,u,22.4µM,7.94µM
CCCCN=C1NN=C(c2cccc([N+](=O)[O-])c2)CS1,n,n,n,11µM,n,u

# Screens as filed in PubChem BioAssay.
